Hit rate of the full screen: of about 5,500 compounds, about 2,000 (36%) were called active. Another 18% or so got no clear call; they are omitted. Rule as the data show it: active = normalized growth mostly below about 0.91 (no sharp cut-off); inconclusive = no clear call, values can overlap the other calls; inactive = mostly above about 0.92. The list shows a part of the results.
Experiment: chemical genetic growth profiling, strain panel (AID 1159580);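 also: tested at 20 µM; growth read once vehicle control cultures reached saturation at 30 °C; 1 = growth at the plate median or of vehicle wells; lower values mean less growth of the strain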
Settings: S. cerevisiae deletion strains, growth OD
[1] = locus YAL013W, strain DEP1, active compounds read low
[2] = locus YBR229C, strain ROT2, active compounds read low
[3] = locus YCL061C, strain MRC1, active compounds read low
[4] = locus YDL101C, strain DUN1, active compounds read low
[5] = locus YDL134C, strain PPH21, active compounds read low
[6] = locus YDR150W, strain NUM1, active compounds read low
[7] = locus YEL061C, strain CIN8, active compounds read low
[8] = locus YGR078C, strain PAC10, active compounds read low
[9] = locus YHR030C, strain SLT2, active compounds read low
[10] = locus YHR087W, strain rtc3, active compounds read low
[11] = locus YJR043C, strain POL32, active compounds read low
[12] = locus YJR075W, strain HOC1, active compounds read low
[13] = locus YKL190W, strain CNB1, active compounds read low
[14] = locus YLR039C, strain RIC1, active compounds read low
[15] = locus YLR058C, strain SHM2 (second series), active compounds read low
[16] = locus YLR085C, strain ARP6, active compounds read low
[17] = locus YLR262C, strain YPT6, active compounds read low
[18] = locus YML094W, strain GIM5, active compounds read low
[19] = locus YMR219W, strain ESC1, active compounds read low
[20] = locus YMR263W, strain SAP30, active compounds read low
[21] = locus YMR307W, strain GAS1, active compounds read low
[22] = locus YNL153C, strain GIM3, active compounds read low
[23] = locus YNL298W, strain CLA4 (second series), active compounds read low
[24] = locus YNL322C, strain KRE1, active compounds read low
[25] = locus YNR030W, strain Alg12, active compounds read low
[26] = locus YPL055C, strain LGE1, active compounds read low
[27] = locus YPL241C, strain CIN2, active compounds read low
[28] = locus YPR135W, strain CTF4, active compounds read low
[29] = locus YGR229C, strain SMI1, active compounds read low
[30] = locus YAR019C, strain CDC15, active compounds read low
[31] = locus YBL105C, strain PKC1, active compounds read low
[32] = locus YBR135W, strain CKS1, active compounds read low
[33] = locus YBR136W, strain MEC1, active compounds read low
[34] = locus YBR160W, strain CDC28, active compounds read low
[35] = locus YDL017W, strain CDC7, active compounds read low
[36] = locus YDL028C, strain MPS1, active compounds read low
[37] = locus YDL108W, strain KIN28, active compounds read low
[38] = locus YDL132W, strain cdc53, active compounds read low
[39] = locus YDL214C, strain PRR2, active compounds read low
[40] = locus YDR052C, strain DBF4, active compounds read low
[41] = locus YDR054C, strain cdc34, active compounds read low
[42] = locus YDR226W, strain ADK1, active compounds read low
[43] = locus YDR477W, strain SNF1, active compounds read low
[44] = locus YER123W, strain YCK3, active compounds read low
[45] = locus YER133W, strain GLC7, active compounds read low
[46] = locus YFL009W, strain cdc4, active compounds read low
[47] = locus YFL029C, strain CAK1, active compounds read low
[48] = locus YFR003C, strain YPI1, active compounds read low
[49] = locus YFR019W, strain FAB1, active compounds read low
[50] = locus YFR028C, strain CDC14, active compounds read low
[51] = locus YGR040W, strain KSS1, active compounds read low
[52] = locus YGR052W, strain FMP48, active compounds read low
[53] = locus YGR092W, strain DBF2, active compounds read low
[54] = locus YHR079C, strain IRE1, active compounds read low
[55] = locus YHR082C, strain KSP1, active compounds read low
[56] = locus YHR205W, strain SCH9, active compounds read low
[57] = locus YIL147C, strain SLN1, active compounds read low
[58] = locus YJL095W, strain BCK1, active compounds read low
[59] = locus YJL128C, strain PBS2, active compounds read low
[60] = locus YJL157C, strain FAR1, active compounds read low
[61] = locus YJR016C, strain ILV3, active compounds read low
[62] = locus YJR066W, strain TOR1 (second series), active compounds read low
[63] = locus YJR066W, strain TOR1, active compounds read low
[64] = locus YKL048C, strain ELM1, active compounds read low
[65] = locus YKL067W, strain YNK1, active compounds read low
[66] = locus YKL101W, strain HSL1, active compounds read low
[67] = locus YKL193C, strain SDS22, active compounds read low
[68] = locus YKL203C, strain TOR2, active compounds read low
[69] = locus YLR133W, strain CKI1, active compounds read low
[70] = locus YLR403W, strain SFP1, active compounds read low
[71] = locus YML070W, strain DAK1, active compounds read low
[72] = locus YMR001C, strain CDC5, active compounds read low
[73] = locus YMR205C, strain PFK2 (second series), active compounds read low
[74] = locus YMR277W, strain FCP1, active compounds read low
[75] = locus YNL006W, strain LST8, active compounds read low
[76] = locus YNL020C, strain ARK1, active compounds read low
[77] = locus YNL161W, strain CBK1, active compounds read low
[78] = locus YNL183C, strain NPR1, active compounds read low
[79] = locus YNL207W, strain RIO2, active compounds read low
[80] = locus YNL222W, strain SSU72, active compounds read low
[81] = locus YNL307C, strain MCK1 (second series), active compounds read low
[82] = locus YOL078W, strain AVO1, active compounds read low
[83] = locus YOL136C, strain PFK27, active compounds read low
[84] = locus YOR061W, strain CKA2, active compounds read low
[85] = locus YOR119C, strain RIO1, active compounds read low
[86] = locus YOR231W, strain MKK1, active compounds read low
[87] = locus YOR329C, strain SCD5, active compounds read low
[88] = locus YPL031C, strain PHO85, active compounds read low
[89] = locus YPL153C, strain RAD53, active compounds read low
[90] = locus YPL204W, strain HRR25, active compounds read low
[91] = locus YPL209C, strain IPL1, active compounds read low
[92] = locus YPL256C, strain CLN2, active compounds read low
[93] = locus YPR025C, strain CCL1, active compounds read low
[94] = locus YPR106W, strain ISR1, active compounds read low
[95] = locus YPR111W, strain DBF20, active compounds read low
[96] = strain NNK1, active compounds read low
[97] = strain TSCII, active compounds read low

Measured: normalized growth

FC(F)(F)c1cnc(N2CCN(C(=S)Nc3ccccc3)CC2)c(Cl)c1
inactive: [1] 0.989 | [2] 1.01 | [3] 1 | [4] 0.999 | [5] 1.01 | [6] 0.963 | [7] 0.985 | [8] 0.993 | [9] 1.05 | [10] 1.03 | [11] 0.986 | [12] 1.02 | [13] 1.01 | [14] 0.984 | [15] 1.02 | [16] 1.03 | [17] 1.02 | [18] 0.952 | [19] 1.02 | [20] 0.982 | [21] 1 | locus YNL128W, strain TEP1, active compounds read low 1.01 | [22] 0.972 | [23] 0.976 | [24] 1.01 | [25] 1 | locus YOL006C, strain TOP1, active compounds read low 0.894 | [26] 0.938 | [27] 0.955 | [28] 0.981

Cc1cc(C)cc(NC(=S)N2CCN(c3ncc(C(F)(F)F)cc3Cl)CC2)c1
inactive: [1] 1 | [2] 1.01 | [3] 1 | [4] 1 | [5] 0.986 | [6] 0.997 | [7] 1.01 | [8] 1 | [29] 0.976 | [9] 1.02 | [10] 1.01 | [11] 1.01 | [12] 0.996 | [13] 0.98 | [14] 1.04 | [15] 1.01 | [16] 0.99 | [17] 1.03 | [18] 1.02 | [19] 0.999 | [20] 1 | [21] 0.907 | [22] 1.01 | [23] 1.06 | [24] 0.998 | [25] 1.02 | [26] 1.03 | [27] 0.886 | [28] 1

CC(C)c1ccccc1NC(=S)N1CCN(c2ncc(C(F)(F)F)cc2Cl)CC1
active: [14] 0.761 | [17] 0.736
inactive: [1] 1.02 | [2] 0.995 | [4] 0.985 | [6] 1.02 | [7] 1.01 | [8] 1.01 | [29] 0.963 | [9] 0.976 | [10] 1.02 | [11] 0.995 | [12] 0.972 | [15] 0.977 | [16] 1.1 | [18] 1.04 | [19] 0.992 | [20] 0.991 | [22] 1.02 | [23] 0.984 | [24] 0.998 | [25] 1.02 | [26] 1.13 | [27] 1.07 | [28] 1.17

O=C(NCCNc1ncc(Cl)cc1C(F)(F)F)C(F)(F)Sc1ccccc1
inactive: [30] 0.982 | [31] 0.978 | [32] 0.975 | [33] 0.984 | [34] 0.979 | [35] 0.977 | [36] 0.992 | [4] 0.982 | [37] 0.981 | [38] 0.977 | [39] 0.987 | [40] 0.982 | [41] 0.991 | [42] 0.982 | [43] 0.996 | [44] 1.01 | [45] 1 | [46] 0.979 | [47] 0.984 | [48] 0.985 | [49] 0.996 | [50] 0.982 | [51] 0.991 | [52] 1.14 | [53] 0.994 | [54] 1.17 | [55] 1.19 | [56] 0.975 | [57] 0.986 | [58] 1.16 | [59] 0.934 | [60] 0.985 | [61] 0.989 | [62] 1.01 | [63] 1.19 | [64] 0.973 | [65] 0.991 | [66] 0.984 | [67] 0.973 | [68] 1.08 | [69] 0.979 | [70] 0.998 | [71] 0.986 | [72] 0.969 | [73] 0.984 | [74] 0.975 | [75] 0.983 | [76] 0.978 | [77] 0.984 | [78] 1.13 | [79] 0.989 | [80] 0.976 | [81] 0.972 | [82] 0.981 | [83] 1 | [84] 0.992 | [85] 1.02 | [86] 1.12 | [87] 0.985 | [88] 0.99 | [89] 1.01 | [90] 0.995 | [91] 0.983 | [93] 0.984 | [94] 0.982 | [95] 0.979 | [96] 0.993 | [97] 0.978
active: [9] 1.2 [resistant] | [92] 1.25 [resistant]

O=C(NCCNc1ncc(C(F)(F)F)cc1Cl)C(F)(F)Sc1ccccc1
inactive: [30] 0.985 | [31] 0.983 | [32] 0.971 | [33] 0.973 | [34] 0.984 | [35] 0.977 | [36] 0.97 | [4] 0.976 | [37] 0.957 | [38] 0.988 | [39] 0.898 | [40] 0.986 | [41] 0.978 | [42] 0.982 | [43] 0.919 | [44] 0.828 | [45] 0.924 | [46] 0.982 | [47] 0.988 | [48] 0.972 | [49] 0.885 | [50] 0.989 | [51] 0.916 | [52] 0.978 | [53] 0.909 | [9] 0.99 | [54] 0.994 | [55] 1 | [56] 0.912 | [57] 0.974 | [58] 0.98 | [59] 0.914 | [60] 0.887 | [61] 0.974 | [62] 0.899 | [63] 0.989 | [64] 0.939 | [65] 0.91 | [66] 0.908 | [67] 0.984 | [68] 0.991 | locus YLR113W, strain HOG1, active compounds read low 0.883 | [69] 0.916 | [70] 0.922 | [71] 0.876 | [72] 0.978 | [73] 0.907 | [74] 0.983 | [75] 0.978 | [76] 0.894 | [77] 0.985 | [78] 0.961 | [79] 0.983 | [80] 0.979 | [81] 0.905 | [82] 0.98 | [83] 0.893 | [84] 0.868 | [85] 0.966 | [86] 0.939 | [87] 0.987 | [88] 0.912 | [89] 0.907 | [90] 0.936 | [91] 0.975 | [92] 1 | [93] 0.98 | [94] 0.984 | [95] 0.968 | [96] 0.982 | [97] 0.982
